From the supplement of paper PMC8728848 come the findings set out here.

What all share (experiment): glycan array binding signal (z-score within array); higher = stronger binding
Common to all, as to conditions: glycan notation: IUPAC condensed, linker removed

In one experiment the target is Fuc(a1-2)Gal(b1-3)GalNAc. In short, it runs like this: (§1)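 Columns mapping to the same glycan were averaged after glycan names were converted to IUPAC-condensed notation. The data come from 3228 arrays in the Consortium for Functional Glycomics database, limited to those with an available protein sequence. Binding is reported as a within-array Z-score averaged across arrays of one protein sequence and across linkers.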

Experiment [1] concerns the target Fuc(a1-2)Gal(b1-4)[Fuc(a1-3)]GlcNAc(b1-3)Gal(b1-4)[Fuc(a1-3)]GlcNAc. Summed up: as §1
The target in another experiment is Fuc(a1-2)GlcNAc. Summed up:
as §1

Experiment [2] has as its target Fuc(a1-3)[Gal3S(b1-4)]GlcNAc. In short, it runs like this:
as §1

For experiment [3], the target named is Gal(b1-3)[Fuc(a1-4)]GlcNAc(b1-3)Gal(b1-4)[Fuc(a1-3)]GlcNAc. Summed up:
as §1

Experiment [4] has as its target Gal(b1-4)GlcNAc(b1-3)Gal(b1-4)[Fuc(a1-3)]GlcNAc(b1-3)Gal(b1-4)[Fuc(a1-3)]GlcNAc. In short, it runs like this:
as §1

The target of the next experiment is Gal3S(b1-4)Glc. Summed up: as §1
The target of the next experiment is Gal3S(b1-4)GlcNAc6S. In short, it runs like this: as §1
In the next experiment the target is Gal3S6S(b1-4)GlcNAc6S. Summed up:
as §1

In experiment [5] the target is GlcNAc(b1-2)Gal(b1-3)GalNAc. Summed up: as §1
The target of another experiment is Kdn(a2-3)Gal(b1-4)GlcNAc. Summed up:
as §1

The target in a further experiment is Man(a1-3)[Man(a1-6)]Man. Summed up:
as §1

For experiment [6], the target named is Neu5Ac(a2-3)Gal(b1-3)GalNAc6S. Summed up: as §1
Experiment [7] concerns the target Neu5Ac(a2-3)Gal(b1-4)GlcNAc(b1-3)Gal(b1-4)GlcNAc. In short, it runs like this: as §1
For experiment [8], the target named is Neu5Ac(a2-6)Gal(b1-4)GlcNAc(b1-2)Man(a1-3)[Neu5Ac(a2-6)Gal(b1-4)GlcNAc(b1-2)Man(a1-6)]Man(b1-4)GlcNAc(b1-4)GlcNAc. In short, it runs like this: as §1
Experiment [9] concerns the target Neu5Ac(a2-6)Gal(b1-4)GlcNAc6S. Summed up:
as §1

The target in experiment [10] is Neu5Ac9Ac(a2-6)Gal(b1-4)GlcNAc. Summed up:
as §1

The next experiment deals with Fuc(a1-2)Gal(b1-4)GlcNAc. Summed up: as §1
Experiment [11] concerns the target Fuc(a1-2)Gal(b1-4)GlcNAc(b1-3)Gal(b1-4)GlcNAc. In short, it runs like this:
as §1

Experiment [12] deals with Fuc(a1-2)[Gal(a1-3)]Gal(b1-4)[Fuc(a1-3)]GlcNAc. Summed up: as §1
Experiment [13] concerns the target Gal(b1-3)GalNAc(b1-4)Gal(b1-4)Glc. In short, it runs like this: as §1
For experiment [14], the target named is Gal(b1-3)[Fuc(a1-4)]GlcNAc(b1-3)Gal(b1-4)GlcNAc. Summed up: as §1
In the next experiment the target is Gal(b1-4)Glc. In short, it runs like this: as §1
The target of experiment [15] is Gal(b1-4)GlcNAc(b1-3)Gal(b1-4)Glc. In short, it runs like this: as §1
Experiment [16] has as its target Gal(b1-4)GlcNAc(b1-3)Gal(b1-4)GlcNAc(b1-3)Gal(b1-4)GlcNAc. Summed up: as §1
Experiment [17] has as its target Gal(b1-4)GlcNAc(b1-3)GalNAc. Summed up: as §1
The target in experiment [18] is GlcNAc(b1-4)GlcNAc(b1-4)GlcNAc(b1-4)GlcNAc(b1-4)GlcNAc(b1-4)GlcNAc. In short, it runs like this:
as §1

The target in experiment [19] is Neu5Ac(a2-3)Gal(b1-3)[Fuc(a1-4)]GlcNAc(b1-3)Gal(b1-4)[Fuc(a1-3)]GlcNAc. Summed up: as §1
Experiment [20] deals with Neu5Ac(a2-3)GalNAc(b1-4)GlcNAc. Summed up:
as §1

The target in experiment [21] is Neu5Ac(a2-6)Gal(b1-4)GlcNAc(b1-3)Gal(b1-4)[Fuc(a1-3)]GlcNAc(b1-3)Gal(b1-4)[Fuc(a1-3)]GlcNAc. Summed up: as §1
Experiment [22] addresses Neu5Gc(a2-3)Gal(b1-3)[Fuc(a1-4)]GlcNAc. In short, it runs like this:
as §1

In another experiment the target is Neu5Gc(a2-3)Gal(b1-4)Glc. Summed up: as §1

This is one part of a sample in which the strongest signals are shown more often than they occur.

B1: MMR (Homo sapiens), P22897 (protein)
chain: MRLPLLLVFASVIPGAVLLLDTRQFLIYNEDHKRCVDAVSPSAVQTAACNQDAESQKFRWVSESQIMSVAFKLCLGVPSKTDWVAITLYACDSKSEFQKWECKNDTLLGIKGEDLFFNYGNRQEKNIMLYKGSGLWSRWKIYGTTDNLCSRGYEAMYTLLGNANGATCAFPFKFENKWYADCTSAGRSDGWLWCGTTTDYDTDKLFGYCPLKFEGSESLWNKDPLTSVSYQINSKSALTWHQARKSCQQQNAELLSITEIHEQTYLTGLTSSLTSGLWIGLNSLSFNSGWQWSDRSPFRYLNWLPGSPSAEPGKSCVSLNPGKNAKWENLECVQKLGYICKKGNTTLNSFVIPSESDVPTHCPSQWWPYAGHCYKIHRDEKKIQRDALTTCRKEGGDLTSIHTIEELDFIISQLGYEPNDELWIGLNDIKIQMYFEWSDGTPVTFTKWLRGEPSHENNRQEDCVVMKGKDGYWADRGCEWPLGYICKMKSRSQGPEIVEVEKGCRKGWKKHHFYCYMIGHTLSTFAEANQTCNNENAYLTTIEDRYEQAFLTSFVGLRPEKYFWTGLSDIQTKGTFQWTIEEEVRFTHWNSDMPGRKPGCVAMRTGIAGGLWDVLKCDEKAKFVCKHWAEGVTHPPKPTTTPEPKCPEDWGASSRTSLCFKLYAKGKHEKKTWFESRDFCRALGGDLASINNKEEQQTIWRLITASGSYHKLFWLGLTYGSPSEGFTWSDGSPVSYENWAYGEPNNYQNVEYCGELKGDPTMSWNDINCEHLNNWICQIQKGQTPKPEPTPAPQDNPPVTEDGWVIYKDYQYYFSKEKETMDNARAFCKRNFGDLVSIQSESEKKFLWKYVNRNDAQSAYFIGLLISLDKKFAWMDGSKVDYVSWATGEPNFANEDENCVTMYSNSGFWNDINCGYPNAFICQRHNSSINATTVMPTMPSVPSGCKEGWNFYSNKCFKIFGFMEEERKNWQEARKACIGFGGNLVSIQNEKEQAFLTYHMKDSTFSAWTGLNDVNSEHTFLWTDGRGVHYTNWGKGYPGGRRSSLSYEDADCVVIIGGASNEAGKWMDDTCDSKRGYICQTRSDPSLTNPPATIQTDGFVKYGKSSYSLMRQKFQWHEAETYCKLHNSLIASILDPYSNAFAWLQMETSNERVWIALNSNLTDNQYTWTDKWRVRYTNWAADEPKLKSACVYLDLDGYWKTAHCNESFYFLCKRSDEIPATEPPQLPGRCPESDHTAWIPFHGHCYYIESSYTRNWGQASLECLRMGSSLVSIESAAESSFLSYRVEPLKSKTNFWIGLFRNVEGTWLWINNSPVSFVNWNTGDPSGERNDCVALHASSGFWSNIHCSSYKGYICKRPKIIDAKPTHELLTTKADTRKMDPSKPSSNVAGVVIIVILLILTGAGLAAYFFYKKRRVHLPQEGAFENTLYFNSQSSPGTSDMKDLVGNIEQNEHSVI
For B1, the “glycan array binding signal (z-score)” value in the experiment with Fuc(a1-2)Gal(b1-3)GalNAc was -0.435; in [1], -0.234; in the experiment with Fuc(a1-2)GlcNAc, -0.407; in experiment [2], 2.96; in experiment [3], -0.37; in experiment [4], 0.283. In addition, the “glycan array binding signal (z-score)” value in the experiment with Gal3S(b1-4)Glc was 3.67; with Gal3S(b1-4)GlcNAc6S it was 3.5; in the experiment with Gal3S6S(b1-4)GlcNAc6S it was 3.58; in experiment [5], -0.453; with Kdn(a2-3)Gal(b1-4)GlcNAc it was 0.013; with Man(a1-3)[Man(a1-6)]Man, 3.57. Besides, the “glycan array binding signal (z-score)” value in experiment [6] was -0.344; in experiment [7], -0.439; in experiment [8], -0.418; in experiment [9] it was -0.155; in [10], -0.397.

B2: STA (Solanum tuberosum), Q9S8M0 (protein)
chain: NASPPSPSPLPYPQCGMKKGGGKCIKTGECCSIWGWCGTTNAYCSPGYCQKQCPGPYPEGRCGWQANGKSCPTGTGQCCSNGGWCGTTSDYCASKNCQSQCKLPSPPPPPPPPSPPPPSPPSPPPPSPPPPPPPSPPPPSPPPPSPSPPPPPASPPPPPPALPYPQCGIKKGGGKCIKTGECCSIWGWCGTTNAYCSPGYCQKQCPGPYPEGRCGWQANGKSCPTGTGHCCSNAGWCGTTSDYCAPVNCQAQCNTTTLTSPIKNRMRGIESFMLNVV
For the molecule B2, the “glycan array binding signal (z-score)” value is -0.582 with Fuc(a1-2)Gal(b1-3)GalNAc; 2.12 with Fuc(a1-2)Gal(b1-4)GlcNAc; 2.12 in experiment [11]; -0.593 in [12]; -0.595 in [13]; -0.584 in experiment [14]. Besides, the “glycan array binding signal (z-score)” value with Gal(b1-4)Glc was -0.586; in experiment [15], 1.35; in experiment [16], 2.26; in experiment [17] it was -0.564; in experiment [18], 2.18; in experiment [19], -0.589. Further, the “glycan array binding signal (z-score)” value in [20] is 2.22; in experiment [21], -0.578; in experiment [22] it was -0.58; in the experiment with Neu5Gc(a2-3)Gal(b1-4)Glc, -0.591.
